Records with an inconclusive call do not appear. Activity calls are given as the source filed them. The call rests on the fitted dose curve; in most records, active means well fitted curve in the direction sought with a large enough effect; inconclusive means small, poorly fitted or top-dose-only effect, or another doubt; inactive means no such curve, though single readings can be large; an effect the other way counts as inactive or inconclusive.
Tests used:
[1] = MultiTox-Fluor Cytotoxicity Assay - LYMP1-001 - Dead Cells (AID 946)
Summary of the method: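 Cytotoxicity as increased dead-cell protease fluorescence (bis-AAF-R110, 485/520 nm), read 60 min after MultiTox-Fluor reagent. Human lymphoblastoid line exposed 16 h; Hill-fitted AC50, with DMSO as 0% and 15 uM tetraoctylammonium bromide as 100%.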

[2] = MultiTox-Fluor Cytotoxicity Assay - LYMP1-001 - Live Cells (AID 947)
[3] = Cell Viability - LYMP1-002 - Assay at 16 hr (AID 948)
Summary of the method: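 Seed 2500 LYMP1-002 cells per well in complete medium and hold 5 hr at 37 C. Add compound across a concentration series and incubate 16 hr at 37 C. Add CellTiter-Glo, wait 30 min at room temperature, read luminescence.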

[4] = MultiTox-Fluor Cytotoxicity Assay - LYMP1-002 - Live Cells (AID 955);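 further: cells exposed to compound for 16 hours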
Summary of the method: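 In this qHTS viability format, lymphoblastoid cells (LYMP1-002, human) received compound for 16 hr at 37 C. Fluorogenic GF-AFC cleavage by viable cells was detected at 405/510 nm after 1 h at room temperature.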

[5] = MultiTox-Fluor Cytotoxicity Assay - LYMP1-002 - Dead Cells (AID 960); further: nearly all actives have a fitted effect of over 60% in size
Summary of the method: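 Concentration-dependent increases in membrane-leaked protease activity are quantified in LYMP1-002 cells after 16 hr treatment; values are normalized against DMSO and tetraoctylammonium bromide (15 uM) controls and AC50 derived by Hill modeling.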

[6] = MultiTox-Fluor Cytotoxicity Assay - LYMP1-003 - Dead Cells (AID 961); further: nearly all actives have a fitted effect of over 70% in size
Summary of the method: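 Dead-cell protease release, detected as bis-AAF-R110 fluorescence at 485/520 nm, was measured in LYMP1-003 cells after 16 h compound treatment at 37 C. AC50 values came from Hill-modeled qHTS curves normalized to DMSO (0%) and 15 uM tetraoctylammonium bromide (100%).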

[7] = Cell Viability - LYMP1-003 - Assay at 24 hr (AID 963)
Summary of the method: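 The lymphoblastoid line was treated with titrated compounds for 24 hours, and viable cell number estimated from luciferase-based ATP luminescence.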

[8] = Cell Viability - LYMP1-003 - Assay at 40 hr (AID 964); further: series mostly up to about 92 µM; nearly all actives have a fitted effect of over 60% in size
Summary of the method: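 Acute toxicity is scored as a concentration-dependent loss of intracellular ATP in LYMP1-003 cells (2500/well, complete medium) after 40 hr at 37 C, measured by CellTiter-Glo luminescence; AC50 values derive from standard Hill modelling.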

[9] = Cell Viability - LYMP2-003 (AID 965);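 further: cells exposed to compounds for 24 h before reading; nearly all actives have a fitted effect of over 50% in size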
Summary of the method: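 Seed 2500 lymphoblastoid cells/well; incubate 5 hr, 37 C; add compounds; incubate 24 hr, 37 C; add CellTiter-Glo, 30 min RT; read luminescence. AC50 from Hill fit.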

[10] = Cell Viability - LYMP2-004 (AID 966); further: nearly all actives have a fitted effect of over 65% in size
Summary of the method: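 Viable-cell number estimated from ATP luminescence (CellTiter-Glo) in 2500 human lymphoblastoid cells/well after 24 hr at 37 C with compound. AC50 fitted to the standard Hill equation.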

[11] = Cell Viability - LYMP2-005 (AID 967); further: series mostly up to about 92 µM
Summary of the method: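 Acute cytotoxicity is scored as a concentration-dependent drop in intracellular ATP in human lymphoblastoid LYMP2-005 cells after 24 h compound treatment. ATP is quantified by luciferase luminescence, and AC50 is derived by Hill-equation modelling.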

[12] = Cell Viability - LYMP2-009 (AID 968); further: series mostly up to about 92 µM; nearly all actives have a fitted effect of over 55% in size
[13] = Cell Viability - LYMP2-011 (AID 969); further: nearly all actives have a fitted effect of over 60% in size
Summary of the method: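 Cells seeded at 2500 per well rest 5 hr before compound addition, then incubate 24 hr at 37 C. CellTiter-Glo reagent is added for 30 min at room temperature before luminescence detection.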

[14] = Cell Viability - LYMP2-013 (AID 970); further: series mostly up to about 92 µM; nearly all actives have a fitted effect of over 55% in size
Summary of the method: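 In complete culture medium, human lymphoblastoid cells were dosed for 24 hr at 37 C, with tetraoctylammonium bromide (6.4pM to 92 uM) as positive control. Viability reflects luciferase-based ATP signal; AC50 derived from concentration-response curves.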

[15] = Cell Viability - LYMP2-015 (AID 971); further: nearly all actives have a fitted effect of over 55% in size
Summary of the method: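 AC50 values reflect Hill-model fits of ATP-based luminescence (CellTiter-Glo) from a human lymphoblastoid line, 2500 cells/well, treated 24 hr at 37 C.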

[16] = Cell Viability - LYMP2-017 (AID 972); further: series mostly up to about 92 µM; nearly all actives have a fitted effect of over 55% in size
Summary of the method: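 In this qHTS format, lymphoblastoid cells in complete medium receive test compound for a day at 37 C before ATP content is quantified by luciferase luminescence. Reported AC50 figures come from standard Hill-equation curve fitting.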

[17] = Cell Viability - LYMP2-019 (AID 973); further: nearly all actives have a fitted effect of over 55% in size
Summary of the method: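 AC50 values come from Hill-equation modelling of qHTS concentration-response curves, where viability is measured as luciferase-based ATP luminescence in the lymphoblastoid line after 24 hr compound exposure in complete culture medium.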

[18] = Cell Viability - LYMP2-021 (AID 974)
Summary of the method: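 In qHTS format, compounds are tested against 2500 lymphoblastoid cells per well for 24 h; viable cell number is inferred from ATP-driven luciferase light, and Hill-equation fitting yields AC50 values.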

[19] = Cell Viability - LYMP2-023 (AID 975)
Summary of the method: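 In this qHTS, ATP-based luciferase luminescence (CellTiter-Glo) is quantified in human lymphoblastoid cells after 24 hr compound treatment at 37 C; tetraoctylammonium bromide serves as positive control. Concentration-response curves are Hill-fitted to give AC50.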

[20] = Cell Viability - LYMP2-025 (AID 976); further: series mostly up to about 92 µM
Summary of the method: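 Luminescent ATP readout after 24 hr treatment of a human lymphoblastoid line (LYMP2-025, 2500 cells/well, 37 C). Reagent developed 30 min at room temperature; AC50 fitted with the Hill equation.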

[21] = Cell Viability - LYMP2-002 (AID 977);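 further: series mostly up to about 92 µM; compound exposure lasted 24 h at 37 °C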
Summary of the method: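 Human lymphoblastoid cells (2500/well) in complete medium were preincubated 5 hr at 37 C, then exposed to compounds for 24 hr at 37 C. Intracellular ATP was read by CellTiter-Glo luminescence; AC50 came from Hill-equation concentration-response fits.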

[22] = Cell Viability - LYMP2-006 (AID 978); further: series mostly up to about 92 µM; nearly all actives have a fitted effect of over 60% in size
Summary of the method: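 Cells are seeded at 2500 per well and rested 5 hr at 37 C. Compounds are added across a concentration series for 24 hr at 37 C, after which ATP is quantified by luciferase luminescence.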

Measured: Potency

COC1=CC(=O)O[C@@H](/C=C/c2ccc3c(c2)OCO3)C1
inactive: all assays above

Source: PubChem BioAssay (NCATS)
